Measurements published in PubChem BioAssay (NCATS).
Where a name gives a salt, the structure may show the parent alone. Results filed as inconclusive are left out. Where a call stands in place of a potency, no number is given. Calls of active or inactive are those of the source. Unless noted, the call rests on the fitted dose curve; in most records, active means well fitted curve in the direction sought with a large enough effect; inconclusive means small, poorly fitted or top-dose-only effect, or another doubt; inactive means no such curve, though single readings can be large; an effect the other way counts as inactive or inconclusive. Peptide text beside a SMILES is read from it. * marks the point of attachment. Tfa = O=C(C(F)(F)F)*

Columns and labels:
[1] = molecular target: Cytochrome P450 3A4 (Homo sapiens) (UniProt P08684); test: qHTS Assay for Inhibitors and Substrates of Cytochrome P450 3A4 (AID 884); further: nearly all actives have a fitted effect of over 50% in size; further: potency means the concentration at half of the fitted maximal effect
Procedure, shortened: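 20 nM human CYP3A4 with 25 uM Luciferin-PPXE (at KM) in 200 mM KPO4, preincubated 10 min with compound; NADPH regeneration started a 60 min RT reaction. Luciferin detected by luminescence, normalized to 57 uM ketoconazole as full inhibition.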

[2] = Confirmation and Secondary Assay for Modulators of Hemoglobin Beta Chain Splicing at IVS2 654 locus (AID 910);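 further: HeLa cells stably carrying EGFP split by mutant beta-globin IVS2-654 intron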
Procedure, shortened: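 HeLa cells stably expressing EGFP interrupted by β-globin IVS2-654 intron, seeded overnight in Opti-MEM/2% FCS, then treated 2 days at 37 °C. Restored splicing read as total peak GFP intensity per well by laser scanning cytometry (488 nm excitation, 500–520 nm emission); 500 nM antisense PNA as control.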

[3] = Confirmation and Secondary Assay for Modulators of Hemoglobin Beta Chain Splicing at IVS2 705 locus (AID 930);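 further: HeLa cells stably expressing the EGFP-705 splicing reporter; GFP fluorescence per well restored by corrected splicing of the IVS2-705 intron in EGFP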
Procedure, shortened: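 First, HeLa EGFP-705 cells are seeded at 500/well in Optimem with 2% FCS and left overnight. Next, compound or DMSO is added for 2 days. Finally wells are laser-scanned and total peak GFP intensity scored.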

[4] = qHTS Assay for Lipid Storage Modulators (AID 1519; calls by dose curve); conditions: Drosophila S3 cells, BODIPY lipid droplet/cell ratio, laser cytometry, cells loaded with oleic acid; for activity change, negative = inhibition: at 57.5 µM (top of the series)
Procedure, shortened: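 Cells seeded at 5,000 per well were treated with compounds over a concentration series and loaded with oleic acid (400 uM, as added). Lipid droplet fluorescence (488 nm excitation, 500-530 nm channel) was read by laser-scanning cytometry and normalized to 20 uM Triacsin C.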

[5] = molecular target: Ubiquitin carboxyl-terminal hydrolase 1 (Homo sapiens) (UniProt O94782); test: Inhibitors of USP1/UAF1: Pilot qHTS (AID 504865);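 further: rhodamine fluorescence freed from ubiquitin-rhodamine substrate followed over time; top concentration of the series differs between compounds; nearly all actives have a fitted effect of over 35% in size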
Procedure, shortened: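 In 50mM HEPES pH 7.8 containing 0.5mM EDTA, 1mM TCEP, 0.1 mg/ml BSA and 0.01% Tween-20, 1nM USP1/UAF1 is exposed to compound for 15 min, then Ub-Rho (150nM final) is added and fluorescence is read over time.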

[6] = measured here: cell count channel max response
[7] = measured here: lipid channel max response

Cytochrome P450 3A4 (Homo sapiens), sequence (P08684 whole entry, looked up): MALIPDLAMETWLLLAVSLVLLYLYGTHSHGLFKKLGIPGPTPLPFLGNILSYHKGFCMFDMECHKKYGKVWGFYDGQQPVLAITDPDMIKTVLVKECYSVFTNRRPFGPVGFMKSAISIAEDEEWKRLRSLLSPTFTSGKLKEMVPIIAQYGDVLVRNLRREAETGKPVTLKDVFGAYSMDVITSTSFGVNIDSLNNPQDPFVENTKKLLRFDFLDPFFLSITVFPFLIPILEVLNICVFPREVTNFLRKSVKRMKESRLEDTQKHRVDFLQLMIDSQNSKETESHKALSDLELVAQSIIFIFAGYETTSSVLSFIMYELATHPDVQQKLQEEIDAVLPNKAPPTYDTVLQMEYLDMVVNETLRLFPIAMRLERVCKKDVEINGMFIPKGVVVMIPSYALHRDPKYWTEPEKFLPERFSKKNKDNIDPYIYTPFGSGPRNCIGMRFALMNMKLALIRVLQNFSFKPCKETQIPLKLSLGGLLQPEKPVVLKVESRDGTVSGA
Ubiquitin carboxyl-terminal hydrolase 1 (Homo sapiens), sequence (O94782 whole entry, looked up): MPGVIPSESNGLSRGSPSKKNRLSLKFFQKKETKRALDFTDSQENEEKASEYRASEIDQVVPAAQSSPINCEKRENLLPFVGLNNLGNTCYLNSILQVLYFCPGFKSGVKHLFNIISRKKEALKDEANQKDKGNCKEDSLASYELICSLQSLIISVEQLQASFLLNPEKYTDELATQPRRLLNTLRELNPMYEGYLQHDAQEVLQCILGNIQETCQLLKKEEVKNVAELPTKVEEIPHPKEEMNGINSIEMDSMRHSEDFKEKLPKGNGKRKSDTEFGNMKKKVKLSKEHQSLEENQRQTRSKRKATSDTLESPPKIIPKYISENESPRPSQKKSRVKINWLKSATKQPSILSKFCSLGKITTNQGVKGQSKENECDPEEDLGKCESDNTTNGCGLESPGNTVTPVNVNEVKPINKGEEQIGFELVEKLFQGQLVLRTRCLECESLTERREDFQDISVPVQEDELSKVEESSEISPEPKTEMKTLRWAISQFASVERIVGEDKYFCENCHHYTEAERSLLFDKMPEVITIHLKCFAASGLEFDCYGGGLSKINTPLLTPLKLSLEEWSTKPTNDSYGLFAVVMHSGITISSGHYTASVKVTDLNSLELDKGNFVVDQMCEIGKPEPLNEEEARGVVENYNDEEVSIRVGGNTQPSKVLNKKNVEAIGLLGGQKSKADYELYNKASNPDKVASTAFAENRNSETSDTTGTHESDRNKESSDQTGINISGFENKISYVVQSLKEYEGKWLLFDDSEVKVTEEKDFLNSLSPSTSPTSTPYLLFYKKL

| SMILES | Potency [1] | Potency [2] | Potency [3] | activity change, negative = inhibition [4] | max response [4, 6] [%] | max response [4, 7] [%] | Potency [5] |
| --- | --- | --- | --- | --- | --- | --- | --- |
| Nc1ncnc2c1[nH]c(=O)n2C1OC(CO)C(O)C1O (centres undefined) | inactive | inactive | inactive | -0.198% (inactive) | 11.6 | 24.7 | inactive |
| C/C=C1\C2C=C(C)C[C@@]1(N)c1ccc(=O)[nH]c1C2 | inactive | inactive | inactive | 13.7% (inactive) | 9.87 | 26.4 | inactive |
| CC(=O)OCC(OC(C)=O)C(OC(C)=O)C(OC(C)=O)C(OC(C)=O)C(COC(C)=O)OC(C)=O (centres undefined) | inactive | inactive | inactive | 10.5% (inactive) | 5.07 | 17.8 | inactive |
| O=C(/C=C/c1ccc(O)c(O)c1)O[C@H]1C[C@@](O)(C(=O)O)CC(O)C1O (some centres undefined) | inactive | inactive | inactive | 12.5% (inactive) | 13.7 | 29.5 | inactive |
| C=C1C2CC[C@@]3(C)C(c4ccoc4)OC(=O)C[C@@]13OC1CC(=O)C(C)(C)C(CC(=O)OC)[C@]12C (some centres undefined) | 5.01 µM (active) | inactive | inactive | 0.233% (inactive) | -7.73 | -5.31 | inactive |
| O=c1ccn(C2OC(COP(=O)(O)OP(=O)(O)OP(=O)(O)O)C(O)C2O)c(=O)[nH]1 (centres undefined) | inactive | inactive | inactive | 6.49% (inactive) | 21.5 | 29.6 | inactive |
| OCC1OC(n2cnc3c(Cl)nc(Cl)nc32)C(O)C1O (centres undefined) | inactive | inactive | inactive | 6.74% (inactive) | 16.5 | 22.9 | inactive |
| CCOC(=O)C(CCc1ccccc1)NC(C)C(=O)N1CCCC1C(=O)O (centres undefined) | inactive | inactive | inactive | 10.8% (inactive) | 9.89 | 24.1 | inactive |
| CC1=CC2C(C(C)C)CCC(C)(O)C2CC1 (centres undefined) | inactive | inactive | inactive | -0.741% (inactive) | -7.33 | -6.55 | inactive |
| Cc1onc(-c2ccccc2)c1C(=O)NC1C(=O)N2C(C(=O)O)C(C)(C)S[C@@H]12 (some centres undefined) | inactive | inactive | inactive | 9.92% (inactive) | 9.88 | 24.8 | inactive |
| CC(=O)C1CCC2C3CC=C4CC(O)CC[C@@]4(C)C3CC[C@]12C (some centres undefined) | inactive | inactive | inactive | 2.94% (inactive) | 11.3 | 18.4 | inactive |
| COc1c(O)cc2c(c1O)C1OC(CO)C(O)[C@H](O)[C@H]1OC2=O (some centres undefined) | inactive | inactive | inactive | 6.03% (inactive) | 7.39 | 14.2 | inactive |
| CCCCCCCCCCCCC(C(=O)O)C(C)C(=O)O (centres undefined) | inactive | inactive | inactive | 4.67% (inactive) | 6.54 | 14 | inactive |
| COc1cc2c(cc1O)C(Cc1ccc(O)cc1)N(C)CC2 (centres undefined) | inactive | inactive | inactive | 2.46% (inactive) | 13.5 | 17.7 | inactive |
| CC(C)C(NC(=O)C(Cc1ccc(O)cc1)NC(=O)C(NC(=O)C(F)(F)F)C(C)C)C(=O)O (stereo not drawn) (Tfa-Val-Tyr-Val-OH; configuration not given here) | inactive | inactive | inactive | 4.31% (inactive) | 0.432 | 4.35 | inactive |
| C=C1C(N)CC2CC1C2(C)C (centres undefined) | inactive | inactive | inactive | 1.08% (inactive) | 14 | 14.9 | inactive |
| OC1C2COC(O2)[C@H](O)C1O (some centres undefined) | inactive | inactive | inactive | 7.67% (inactive) | 12.6 | 22.2 | inactive |
| CC(=O)NC(CC(=O)O)C(=O)NC(CCC(=O)O)C(=O)O (stereo not drawn) (Ac-Asp-Glu-OH; configuration not given here) | inactive | inactive | inactive | 4.52% (inactive) | 12.9 | 18.5 | inactive |
| CC1(C)C=Cc2cc3ccc(=O)oc3cc2O1 | inactive | inactive | inactive | 11.6% (inactive) | -4.2 | 7.43 | inactive |
| COc1cc2c(cc1O)C(Cc1ccc(O)cc1)[N+](C)(C)CC2 (centres undefined) | inactive | inactive | inactive | 12.6% (inactive) | 6.75 | 22.8 | inactive |
| COc1cc2c(cc1OC)C1(O)C(=O)c3ccc(O)c(C(=O)O)c3OC1CO2 (centres undefined) | inactive | inactive | inactive | 8.88% (inactive) | 8.21 | 21.1 | inactive |
| CC(=O)OC1CC[C@@]2(C)C(CC[C@@]3(C)C2CC=C2C4CC(C)(C)CC[C@]4(C(=O)O)CC[C@@]23C)C1(C)C (some centres undefined) | inactive | inactive | inactive | 9.65% (inactive) | 12.5 | 29 | inactive |
